Data: PubChem BioAssay (NCI)
The panel holds about 83,000 compounds, 20% with a hit somewhere; the sample as a whole holds those more often.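 Plates (96-well) were seeded with cells, treated with compound at one concentration, and incubated for 48 hours before percent growth was determined.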 Unmarked numbers belong to inactive results. Active and inactive are the calls of the source. How the source made its calls: active means growth percent below 10; inactive means the rest.

Tested on: OVCAR-8 ovarian
Assay: NCI-60 one-dose screen, 48 h (100 = growth as untreated, 0 = no growth, -100 = all killed)
Conditions: 10 µM unless noted

Row | Compound | growth
1 | C/C(=N\NC(=O)CC#N)c1cc2cc(Cl)ccc2o1 | 109%
2 | O=C(Nc1ccc(F)cc1)c1cc([N+](=O)[O-])ccc1O | 76.2%
3 | CCN(CC)CCSc1c2ccc(Cl)cc2nc2ccc(OC)cc12 | 88.5%
4 | O=[N+]([O-])c1ccc(S(=O)(=O)N2CCN(c3ccnc4cc(Cl)ccc34)CC2)c([N+](=O)[O-])c1 | 97.1%
5 | O=[N+]([O-])c1c(S(=O)(=O)O)cc2cc(S(=O)(=O)O)ccc2c1[N+](=O)[O-] | 114%
6 | Clc1nc(Cl)c2ncn(C/C=C/Cn3cnc4c(Cl)nc(Cl)nc43)c2n1 | 7.73% (active)
7 | CC(C)C[C@H](NC(=O)Cn1ccc(NCc2ccccc2)cc1=O)B(O)O | 51.3%
8 | N#Cc1ccc(NC(=O)c2ccc3cccnc3c2O)cc1 | 16%
9 | CCCCCCc1nc2c(c(C)nn2-c2ccccc2)c2c1CCCCC2 | 107%
10 | Nc1nc(N)c2nc(CNc3ccc(C(=O)CC(CCC(=O)O)C(=O)O)cc3)cnc2n1 (centres undefined) | 14.8%
11 | Nc1nc(Cl)c2c(ncn2Cc2ccc(CCl)cc2)n1 | 49.4%
12 | CCOc1ccc(/C=C/C=N/NC(N)=S)cc1 | 100%
13 | COc1cc(/C=C/C(=O)c2ccccc2O)ccc1OCCCOc1cc2c(cc1OC)C(=O)N1CCC[C@H]1C=N2 | 18.1%
14 | CC(CCc1ccccc1)NC(=O)c1n[nH]c(=O)c2ccccc12 (centres undefined) | 101%
15 | COc1cc(-c2nc(-c3nc4ccccc4[nH]3)cc3c2[nH]c2ccccc23)cc(OC)c1OC | 13.2%
16 | O=C(/C=C/CN1CCOCC1)Nc1cc2c(Nc3ccc(F)c(Cl)c3F)ncnc2cc1OCCOC(F)F | 49.6%
17 | COc1cc(NS(C)(=O)=O)ccc1Nc1c2ccc([N+](=O)[O-])cc2nc2c(C)cccc12 | 13.7%
18 | O=S(=O)(NCCCNc1cc(-c2cn(-c3ccccc3)nc2-c2cccc(O)c2)ccn1)c1cccc2ccccc12 | 48.4%
19 | O=c1[nH]c(-c2cn(-c3ccc(Cl)cc3)nn2)nc2ccccc12 | 48.5%
20 | CCN(C(=O)c1cc2ccccc2[nH]1)[C@H]1CCC[C@@H](NCc2ccc(OC)cc2)C1 | 100%
21 | COc1ccc(/C=C/C(=O)c2ccc(B(O)O)cc2)cc1O | 89.9%
22 | Clc1ccc2c(c1)NC1(CCSc3ccccc31)n1nccc1-2 (centres undefined) | 100%
23 | O=C1NC(Cc2c[nH]c3ccccc23)C(=O)N1Cc1ccc(Cl)cc1 (centres undefined) | 97.9%
24 | CCCCCCCCCCC/C=C\C[C@H](O)C/C=C1/C(=O)C=C[C@@H]1C/C=C\CCCC(=O)OC | 7.18% (active)
